Inconclusive results are not listed. Active and inactive are the calls of the source. Calls follow the shape of the dose curve; as a rule, active = well fitted inhibition curve with a large enough effect; inconclusive = small, poorly fitted or top-dose-only effect; inactive = flat fitted curve, though single readings scatter.

Results on 28 compounds are retold here after PubChem BioAssay (NCATS).
Potency is read from the fitted curve at half-maximal effect.

The first assay relates to CP260. Kind of assay: qHTS profiling for inhibitors of Plasmodium falciparum proliferation (AID 504749). Also: nearly all actives have a fitted effect of over 60% in size.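 As to activity, negative = inhibition: 0% = DMSO vehicle and full inhibition = artemisinin control.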 The following applies: P. falciparum in erythrocytes, SYBR Green DNA, 72 h; series mostly up to 28.7 µM; activity, negative = inhibition: at the top concentration. The gist of the method:
(§1)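 SYBR Green fluorescence of parasite DNA, read after lysis and overnight dark incubation, measured growth over 72 h in erythrocyte culture at 0.3% parasitemia and 2.5% hematocrit. Data normalised to DMSO and 0.29 uM artemisinin, with plate-drift correction.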
(In general: In qHTS, concentration-response curves come from the screen itself.)
Regarding `O=C(CCCN1CCC(n2c(=O)[nH]c3ccccc32)CC1)c1ccc(F)cc1`, the Potency was 1.58 µM (active).

Consider `CC[C@]1(O)CC[C@H]2[C@@H]3CCC4=CCCC[C@@H]4[C@H]3CC[C@@]21C`, for which the “activity, negative = inhibition” value is -20.2% (inactive). Same read-out and setting: the figure for `CN1C(=O)CN=C(c2ccccc2)c2cc([N+](=O)[O-])ccc21` is 2.07% (inactive); for `CCCCCCCCC(=O)NCc1ccc(O)c(OC)c1` it is 2.3% (inactive); for `c1cc2c(c(N3CCNCC3)c1)OCCO2` it is -4.49% (inactive). Regarding `C=CCOC(Cn1ccnc1)c1ccc(Cl)cc1Cl` (configuration not stated), the Potency was 10 µM (active). As to `COc1ccc(CN2CCNCC2)c(OC)c1OC`, the “activity, negative = inhibition” value was 2.49% [at 12.8 µM] (inactive). The same measure, in the same setting: the figure for `Nc1ccc(N)cc1` is -13.6% (inactive). Take `Clc1ccc(CO/N=C(\Cn2ccnc2)c2ccc(Cl)cc2Cl)c(Cl)c1`: the Potency was 7.08 µM (active).

Regarding `C[C@]12Cc3nonc3C[C@@H]1CC[C@@H]1[C@@H]2CC[C@@]2(C)[C@H]1CC[C@]2(C)O`, the “activity, negative = inhibition” value is -10.5% (inactive). In the case of `O=C(NC(=O)c1c(F)cccc1F)Nc1cc(Cl)c(OC(F)(F)C(F)C(F)(F)F)cc1Cl` (configuration not stated), the Potency is 10 µM (active). In the case of `CNC(=O)Oc1cccc2ccccc12`, the “activity, negative = inhibition” value was -4.92% (inactive).

Take `N#Cc1nn(-c2c(Cl)cc(C(F)(F)F)cc2Cl)c(N)c1S(=O)C(F)(F)F` (configuration not stated): the Potency is 8.91 µM (active). For the compound `COCC(=O)N(c1c(C)cccc1C)C(C)C(=O)OC` (configuration not stated), the “activity, negative = inhibition” value is 3.51% (inactive). In the case of `COc1ccc(C(=O)N2CCCC2=O)cc1`, the “activity, negative = inhibition” value was 2.18% (inactive). On to `Oc1c(Br)cc(Br)cc1Br`, for which the “activity, negative = inhibition” value is -4.89% (inactive). `CC(C)(O)C(Cl)(Cl)Cl`: the Potency was 3.55 µM (active). For the compound `OC(O)C(Cl)(Cl)Cl`, the “activity, negative = inhibition” value is 10.7% (inactive). On the same count and under the same terms, then `C[N+](C)(C)CCOC(=O)C(O)(c1ccccc1)c1ccccc1`, with -3.13% (inactive); and `C[C@]12C=CC(=O)C=C1CC[C@@H]1[C@@H]2CC[C@@]2(C)[C@H]1CC[C@]2(C)O`, with -9.51% (inactive).

Another assay deals with CP262. Described as above. Conditions: P. falciparum in erythrocytes, SYBR Green DNA, 72 h; series mostly up to 28.7 µM; activity, negative = inhibition: at the top concentration. The gist of the method:
as §1
Turning to `O=C(CCCN1CCC(n2c(=O)[nH]c3ccccc32)CC1)c1ccc(F)cc1`, the “activity, negative = inhibition” value is 0% [at 12.8 µM] (inactive). On the same count and under the same terms, the figure for `CN1C(=O)[C@@H](NC(=O)c2cc3ccccc3[nH]2)N=C(c2ccccc2)c2ccccc21` is 0% (inactive); for `CC[C@]1(O)CC[C@H]2[C@@H]3CCC4=CCCC[C@@H]4[C@H]3CC[C@@]21C` it is 11.4% (inactive). For `Cc1c(Cl)c(=O)oc2cc(OP(=O)(OCCCl)OCCCl)ccc12`, the Potency is 7.57 µM (active). `CN1C(=O)CN=C(c2ccccc2)c2cc([N+](=O)[O-])ccc21`: the “activity, negative = inhibition” value was 4.43% (inactive).

On to `CCCCCCCCC(=O)NCc1ccc(O)c(OC)c1`, for which the “activity, negative = inhibition” value was 5.24% (inactive).

`c1cc2c(c(N3CCNCC3)c1)OCCO2`: the “activity, negative = inhibition” value is 1.18% (inactive). The same measure, in the same setting: then `C=CCOC(Cn1ccnc1)c1ccc(Cl)cc1Cl` (configuration not stated), with -7.02% (inactive). In the case of `CC(Cc1ccccc1)NCc1ccccc1Cl` (configuration not stated), the “activity, negative = inhibition” value was -2.33% (inactive).

Regarding `COc1ccc(CN2CCNCC2)c(OC)c1OC`, the “activity, negative = inhibition” value is 0% [at 12.8 µM] (inactive). For the compound `Clc1ccc(CO/N=C(\Cn2ccnc2)c2ccc(Cl)cc2Cl)c(Cl)c1`, the Potency was 15.1 µM (active).

With `C[C@]12Cc3nonc3C[C@@H]1CC[C@@H]1[C@@H]2CC[C@@]2(C)[C@H]1CC[C@]2(C)O`, the “activity, negative = inhibition” value was 7.55% (inactive). On to `ClC1=C(Cl)C2(Cl)C(CBr)CC1(Cl)C2(Cl)Cl` (configuration not stated), for which the “activity, negative = inhibition” value was -3.11% (inactive).

`CN1C[C@@H](NS(=O)(=O)N(C)C)C[C@@H]2c3cccc4c3c(cn4C)C[C@H]21`: the “activity, negative = inhibition” value was 0% (inactive). On the same count and under the same terms, then `O=C(NC(=O)c1c(F)cccc1F)Nc1cc(Cl)c(OC(F)(F)C(F)C(F)(F)F)cc1Cl` (configuration not stated), with -3.36% (inactive). For the compound `CNC(=O)Oc1cccc2ccccc12`, the “activity, negative = inhibition” value was 0% (inactive).

Take `N#Cc1nn(-c2c(Cl)cc(C(F)(F)F)cc2Cl)c(N)c1S(=O)C(F)(F)F` (configuration not stated): the Potency is 10.7 µM (active). With `COC(=O)C1=CCCN(C)C1`, the “activity, negative = inhibition” value is 12.8% (inactive). The same measure, in the same setting: then `COCC(=O)N(c1c(C)cccc1C)C(C)C(=O)OC` (configuration not stated), with 0.576% (inactive); and `COc1ccc(C(=O)N2CCCC2=O)cc1`, with -29% (inactive). With `Oc1c(Br)cc(Br)cc1Br`, the “activity, negative = inhibition” value is 8.28% (inactive). Consider `CC(C)(O)C(Cl)(Cl)Cl`, for which the “activity, negative = inhibition” value is 0% (inactive). With `CN1CCc2cc(Cl)c(O)cc2[C@H]2c3ccccc3CC[C@@H]21`, the “activity, negative = inhibition” value was 0% (inactive). For the compound `OC(O)C(Cl)(Cl)Cl`, the “activity, negative = inhibition” value was 2.95% (inactive). On the same count and under the same terms, then `C[N+](C)(C)CCOC(=O)C(O)(c1ccccc1)c1ccccc1`, with 0% (inactive); and `C[C@]12C=CC(=O)C=C1CC[C@@H]1[C@@H]2CC[C@@]2(C)[C@H]1CC[C@]2(C)O`, with 0% (inactive). Same read-out and setting: then `O=C1NCN(c2ccccc2)C12CCN(CCCOc1ccc(F)cc1)CC2`, with -3.68% (inactive).
